# Laboratory results reported in PubChem BioAssay AID1508600 (Functional Genomics Laboratory (NCATS/FGL), 2020).
# The campaign covered roughly 53,000 sequences. About 3,700 (7%) were called active. Shown is part of a subset that was picked to be rich in actives. Values without a mark were called inactive.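 How the source made its calls: active means gene knockdowns whose robust z-score for IL-1 alpha signal is at least 2 or at most -2, so actives lie on both sides; inactive means the rest.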
# Test: Components of the Cytosolic LPS Sensing Pathway: Gene Identification via Genome-wide siRNA Screen
# Conditions: RAW264.7 macrophages, IL-1a HTRF, actives lie on both sides, screened at 100 nM (by protocol), cells primed 5 h with Pam3CSK4 first
# Description: Non-canonical inflammasome activation by cytosolic LPS is a critical component of the host response to Gram-negative bacterial infection, however we lack a comprehensive understanding of the cellular processes that control this pathway. Here we describe a genome-wide siRNA screen to identify genes regulating the mouse macrophage IL-1 alpha response to cytosolic LPS.
# RAW264.7 cells were maintained in complete DMEM media, comprising DMEM with 4.5 g/L glucose, 10% FBS (Gemini Bio-Products, West Sacramento, CA), 2 mM Glutamine (Lonza) and 20 mM HEPES (Lonza), hereafter complete DMEM.
# The RNAi screen was conducted in 384-well format using the Ambion Silencer Mouse Genome siRNA Library (#4391425), which consists of three unique, nonoverlapping, nonpooled siRNAs for each of 17,000 gene targets. siRNA reagents ([…]) were stamped into 384-well white flat-bottom microplates (Corning, 3570) using a Velocity11 VPrep liquid handling system (Agilent) integrated into a BioCel robotic platform (Agilent) in columns 1-22, leaving columns 23-24 empty for negative (Ambion, Negative control #1) and positive (mouse Casp4) controls, respectively. The median value of each plate's negative control column was used to normalize sample wells, and the positive control was used to assess transfection efficiency and assay performance.
# Lipofectamine RNAiMAX Transfection Reagent ([…]; Invitrogen) was added in […] serum-free, antibiotic-free media to plate wells using a Thermo Scientific Matrix WellMate and Microplate Stacker. Plates were incubated for 45 min at room temperature to allow for the sufficient formation of siRNA-lipid complexes. Cells were seeded at a density of 1x10^4 cells per well in 20 microL media containing 20% (vol/vol) FBS without antibiotics. The final concentration of siRNA in each well was 100 nM. Cells were cultured for 48h at 37 degrees C in 5% CO2 before addition of […] of TLR ligand Pam3CSK4 for 5 hours. The medium was then removed, replaced with […] growth media and cell were transfected with […] of LipidA and TransIT-TKO (Mirus) for 24 hour. At the end of the LipidA treatment, […] of supernatant was transferred to a 384 Greiner Bio-one non-binding low volume plate and […] of IL-1a HTRF reagent (Cisbio, 62MIL1APEH) was added and incubated at room temperature overnight. The plates were read on an EnVision plate reader (PerkinElmer). Cell viability was measured by adding 20ul Cell Titer Glo to the original plate and running a luminescence read on the EnVision. The quantified IL-1a signal for each siRNA gene-targeted well was divided by the median of the negative control wells and multiplied by 100 to achieve a negative control normalized value for each well/siRNA. This normalized value was then used to generate a robust z-score by first taking the log of each value and then by subtracting the median and dividing by the […].
row,Sequence,z-score
1,GGAGGCAGCAGUUAUUGUGTT against Ly6a,-0.486
2,GGUGGAUAGAGCAAUUGAATT against Jph1,1.5
3,GGGCUCUAGCUAAAAACGATT against Med10,1.23
4,GGCAUGUCUUAAUUUCAUUTT against Shisa2,0.333
5,GCCCAACCUGUCCAUACUUTT against Guca2b,-0.193
6,GGAUAUUCAAAUGGGUGCCTT against Bcl7b,0.538
7,CCAGGCAGCUAAACUGUGUTT against Tex11,-0.11
8,CCUAGGGACAUUGGUUAUUTT against Sema4f,2.16 (active)
9,GGAAGCCCACUACAACAAUTT against Krt19,-0.236
10,GGCCAAGUUCCAUAUCACCTT against Eefsec,0.46
11,GGUGCUAGUGGUGACCAUGTT against Pign,2.2 (active)
12,GGAAAAAGAGUCCUUCAUGTT against Minar2,1.19
13,GGAGCAGAUACCCUAGCCUTT against Mtx1,0.698
14,GGCAGUCUCAGGUUAUCUCTT against Zfp445,0.406
15,GGCUUCAGCAAAGACAAUGTT against Ache,-1.07
16,GGGUAUUUUACCACUACUUTT against Psg23,0.32
17,GGAAAACACAGCUACGGAATT against Ak5,2.21 (active)
18,GGCCUAUGUCAGCACUUUATT against Eif3f,-0.113
19,GCGAGUUCGGAAGAAGUAUTT against Ddx41,-0.198
20,CCACAAGCUAAUACAUGCUTT against Ubac1,-1.37
21,GGGAACUCGAACAAGAAUUTT against Six1,1.11
22,GGCGAAGAUUGAAAAAUGCTT against Ube3c,-0.407

row,Sequence,z-score
1,CCCAGCAUGGAUCAAGCACTT against Krt73,0.864
2,GGCCUACCCAAUUCUUAACTT against Ces1g,-0.0881
3,GGAGGAUCCUGCUAUUCCATT against 4930583K01Rik,-2.24 (active)
4,GGACACAUAAUGUCUACCUTT against Unc93a,-0.629
5,GGGAAUUUUGGAAGAGUCUTT against F630003A18Rik,-3.23 (active)
6,CCAUAAUUCAGCUAGACCUTT against Axin1,0.201
7,GGAAAUAUUUUCUCAGCAATT against Pcdhga1,1.52
8,CCACCUUGUUGAGUGGCACTT against Smarcd3,-0.177
9,GGAUAUCAUAUUUUCUCAGTT against Fam71d,0.0644
10,GGUUGUACUUGUUUUUCCUTT against Dtwd1,1.35
11,CGACAAUCGACAAUCGUGCTT against Acta1,-0.817
12,GGGUAGAAUGUGUGUGUCUTT against Abhd15,-2.52 (active)
13,GCACUACACCUCCAGUUCGTT against Gne,0.164
14,CGAUGGUGAUUAUCUAAAATT against Tm4sf4,-0.0694
15,GUAAUCACCUUAAAGAUGUTT against Cebpb,1.32
16,GGCUAUGCUGCCUACUACUTT against Bmp7,-2.63 (active)
17,GGAUAAUACAUCCCAAAACTT against Prkar2b,-0.607
18,GUAUUAAGACCAAACAGAUTT against Olfr623,-0.497
19,CCAACUCGUGAUUCUAGACTT against Tmed10,1.27
20,CCGCAUGUUUGGAAAGGAUTT against Cabp4,-0.484
21,GGAGUCCUGAAGAAUAAAGTT against Tff3,-0.0657
22,GCUCCUACUACUGCUUUGCTT against Crem,0.979

row,Sequence,z-score
1,GGAAGACAAUGAUGAUGUUTT against Clns1a,-1.82
2,GCCGUACCAUGUAAUGCCATT against Naa60,-2.05 (active)
3,GGUAUGGUUUCUAUAACAATT against Arsj,0.814
4,CCCAUAUGAGCUGAAAGCUTT against Il1b,-0.878
5,GGGUUAUGAAGAGAAACUUTT against Gatad2b,0.236
6,CCGAAAAUGAGAUAAAGUCTT against Polr2k,-1.88
7,GGCAGUUUUUGGACUGUCCTT against Olfr556,-0.21
8,CCAAAAGUCACGUUUCUCATT against Per2,-2.09 (active)
9,GGUUAUCAUGAGGCCUUGGTT against Olfr1339,-2.38 (active)
10,GGAGACUUGCUAAAUGCCCTT against Fkbp7,-0.0461
11,GGAGAGAAAGAACUGGAAATT against Fam78a,0.357
12,GCUCUACCUCAGAUAAAGGTT against Banf2,-2.45 (active)
13,GGAAUUAUGAUGUAGACAGTT against Garre1,0.662
14,GCCUCUUAUUUGGUUACGATT against Best3,0.605
15,GGCAAAAUCUAUUGUCUUCTT against Ran,-2.2 (active)
16,GGUAAAAACCCAGAGAUGATT against Rem2,0.616
17,GCAUGUAUAACAGACCCAUTT against Tex47,0.928
18,CCGCUAGACAAAUUUUGCCTT against Slc6a2,1.45
19,CGUGCCUGCUCAAUUAAUUTT against 1700067P10Rik,2.46 (active)
20,GGACAAAAGACUUGAAUUUTT against Alox15,1.86
21,GGAGUUUGCCAGUCAGAUCTT against Ralgps1,-2.11 (active)
22,GGGUGAACUCGGACAUUGATT against Spata19,-0.754

row,Sequence,z-score
1,GGAAGUCAAGAAAGUGGCCTT against H1f0,-0.294
2,GGUUUCGUAUAAAUUCUCUTT against Ank,1.53
3,GGGAGACCGGCAAAAAAAATT against Pde1b,0.999
4,GCUUCAAAACAAACCCUUGTT against Parp11,-1.58
5,CCUUGCAGCAUCAGGACUUTT against Ascl2,4.06 (active)
6,GGCCUUUGAGAAGAACAUUTT against Copz1,-2.16 (active)
7,GGCACAAGUCCAUGUUGUUTT against Emg1,-0.161
8,GCAAGCGAUGGCACAUAGATT against Ap1g2,1.03
9,GCUGCAUCGAAAAACUCAGTT against Mycbp2,-0.564
10,CCAUAUGGCUUAUCUUAUUTT against Adam5,0.138
11,CCUCAGGAUACAGACCCACTT against Frg2f1,-0.35
12,CCUACUAACAACAAGAGCATT against Pcdhga5,0.021
13,GGUCUUUAGAAUUAGGCUCTT against Pml,0.188
14,CCGUCUAUUAGUGAAGAUGTT against Pex1,0.0157
15,GGGUAACUGGUUUGUAUGATT against Gm4814,1.34
16,GCCCAUUGUAAUAAAAGCCTT against Dnali1,-0.582
17,GGGCAGCUCAUGUCCUAUATT against Scfd2,-0.421
18,GGACCAUCACUUCCAGCUATT against Rab1b,-0.726
19,GGCAGAAGAACUUUUCCAGTT against Capsl,0.874
20,GGGCGAUAUUAUGAGCAACTT against Atp1b2,3.78 (active)
21,GCCUAAAAAGAGUGGGUCATT against Mllt1,-2.73 (active)
22,GGUGAUUACUCUUAUGUGATT against Slc7a8,-0.663

row,Sequence,z-score
1,CGACUUGAACUCUAUGGCGTT against Ascl1,-0.12
2,GGACCUACAUAACAAGCUUTT against Thnsl2,1.83
3,GGCCACCAUUUCUGAAAUCTT against Tecr,0.714
4,GCCUCUCCUGUGAAUGACATT against Erlec1,-0.699
5,GGUUAAUAAUGCGACAGCATT against Rbfox1,0.00257
6,GGCCUACAGGACAAAGUUUTT against Comt,0.394
7,CGGGUGAUGCCUAUGUCAUTT against Gsn,0.837
8,GGACUUUGAAGAACUAAGUTT against Tfrc,1.01
9,GCACAAAAUUCACUGUUAGTT against Olfr112,0.965
10,GGAAUCAGGAAUGCUACUUTT against Tsr1,0.216
11,GUGACUCCCAAACUCCUGATT against Olfr1180,-1.81
12,CCGUAUUAGAAAGUAGAUATT against Arpp19,2.01 (active)
13,GGCACUGUAAAUGUACUCATT against Rbak,-2.54 (active)
14,GGGAACAAACCUUGAUUCUTT against Adam24,3.49 (active)
15,GGCCAAACAACUGGUGAAGTT against Nelfe,-0.832
16,GGAGCGAGAAGCUUUAGAATT against Ubxn1,0.61
17,CGACUUCGCCUUAUGAGAUTT against Tst,-1.19
18,GGGAAAACACAAAGAAGAATT against Angpt1,0.307
19,CCAUACAAUAAGAGUGCUATT against Clec4a4,0.936
20,GGCUGGAUGUCAGAUUGCATT against Olfr1389,-1.38
